These results are taken from PubChem BioAssay.

For orientation: inhibition means the relative decrease from the control value, in per cent.

The nature of experiment [1]: compounds altering viability of human ES cells (AID 493140).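 Note: cells exposed to compounds for four days before counting.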 The conditions noted are these: human embryonic stem cell survival screen; stronger effect = higher value.
Experiment [2] can be described thus: compounds altering Cy5-DNA-NS3h complex signal – biochemical, LOPAC1280, artefact control for HCV NS3 helicase inhibitor project (AID 687037). The conditions noted are these: Cy5-DNA-NS3h complex fluorescence interference counterscreen. A general note: The purpose of a counterscreen is to sort out artefacts and off-target activity.
Experiment [3] can be described thus: Wnt pathway potentiators raising nuclear beta-catenin – imaging, WNT3A-conditioned medium, mouse C2C12, NPC library, primary screen (AID 1117326; in the data active = nuclear beta-catenin stimulation mostly above about 4.2%, no sharp cut-off; inactive = mostly below about 10%). The following applies: stronger effect = higher value.
Experiment [4] in a line: growth inhibition of GSK3B-pretreated HCT116 cells – cell-based, CellTiter-Glo, 0.2 to 20 µM (AID 1117336;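 active = compounds lowering colon cancer cell viability after pretreatment blocking the GSK3B kinase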). The following applies: HCT116 viability after GSK3B inhibitor, at 20 µM, stronger effect = higher value. A general note: In ATP-based viability assays light output follows the ATP content of the culture.
The nature of experiment [5]: HCT116 colon cancer cell growth inhibition, primary screen, CellTiter-Glo luminescence, NPC library (AID 1117342;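 active = compounds that lower survival of HCT116 colon cancer cells in the luminescence readout, no numeric limit stated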). The conditions noted are these: at 20 µM (top of the series).
Experiment [6] in a line: reduced SW480 viability measured with CellTiter-Glo, NPC library, primary (AID 1117343;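 active = compounds that lower viability of the colon cancer cells in the luminescence readout, with no numeric limit stated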). The following applies: CellTiter-Glo luminescence; at 20 µM (top of the series) unless noted.
The nature of experiment [7]: NPC library primary testing for decreased DLD-1 cell viability via CellTiter-Glo (AID 1117346;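 active = compounds that lower survival of DLD-1 colon cancer cells in the luminescence readout, no cutoff given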). The conditions noted are these: DLD-1 viability, CellTiter-Glo luminescence; at 20 µM (top of the series).
Experiment [8] has as its target 6-phosphogluconate dehydrogenase, decarboxylating (Homo sapiens) (UniProt P52209). Description: inhibition of human phosphogluconate dehydrogenase – biochemical, recombinant enzyme, NADPH absorbance, primary screen (AID 1159550;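 active = at least 20% inhibition of 6-phosphogluconate dehydrogenase activity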). The following applies: recombinant 6PGD, NADPH absorbance 341 nm; at 10 µM; stronger effect = higher value.
Experiment [9] can be described thus: modulation of C. elegans fzo-1 (AID 1259413).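 Note: fzo-1 mutant C. elegans worms in liquid wells.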 The conditions noted are these: C. elegans fzo-1 modulator screen, mean read-out; stronger effect = higher value.
A short description of experiment [10]: EMT-state selective cytotoxicity in co-culture – imaging, PC-3E GFP, TEM4-18 mCherry, primary screen (AID 1345086;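 active = compounds killing one labelled cell type while sparing the other, by normalised counts and ratio limits, not self-fluorescent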;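 for all read-outs here: cells exposed to compound for 72 h before imaging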;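 for red/green cell ratio (normalised): normalised mesenchymal count divided by normalised epithelial count so high means epithelial killing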). The following applies: PC-3E GFP / TEM4-18 mCherry co-culture, imaging cell counts, at 1 µM; for red/green cell ratio (normalised): actives lie on both sides, counts scaled to control wells, 1 = unselective.
Experiment [11] can be described thus: blockers of cellular phospholipid synthesis – cell-based, LOPAC library, screen 4, primary screen (AID 1347384). The conditions noted are these: animal cells, phospholipid biosynthesis inhibition screen; at 10 µM.
Experiment [12] in a line: MELAS cybrid and Rieske KO viability enhancers – cell-based, MELAS cybrids, Rieske KO mouse fibroblasts, CellTiter-Glo, primary screen (AID 1508586;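 active = mean z-score across replicates of 1.96 or higher in either the MELAS or the Rieske mutant cell line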;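 note: z relative to plate mean and SD of compound and empty wells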). The following applies: low glucose.
Experiment [13] has as its target NAD(+) hydrolase SARM1 (Homo sapiens) (UniProt Q6SZW1). Description: blocking NAD cleavage by SARM1 SAM-TIR – cell lysate, NAD-Glo luminescence (AID 1508614;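 active = compound whose remaining NAD level is above about 45 nM, limit read from the data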;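 note: higher remaining NAD means stronger inhibition of SARM1 NADase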). The conditions noted are these: SAM-TIR HEK293T lysate NADase, at 1 µM, stronger effect = higher value.
The target of experiment [14] is Mitogen-activated protein kinase 7 (Homo sapiens) (UniProt Q13164). Description: Gal4-ERK5 driven luciferase induction – cell-based, HTS, primary screen (AID 1508626;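 active = luciferase signal above three times the same-plate solvent-only control wells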;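 note: luciferase driven by Gal4-ERK5 fusion binding five Gal4 sites before minimal TATA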). The conditions noted are these: HeLa Gal4-ERK5 transactivation, 18 h, at 5 µM, stronger effect = higher value.
Experiment [15] is described as follows: stimulators of insulin release from INS-1E, primary screen, cell-based, 5 mM glucose, NPC library (AID 1117329;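 active = compound raises insulin release from rat beta cells at 5 mM glucose, no numeric limit stated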). The conditions noted are these: rat INS-1E insulin secretion, at 10 µM, stronger effect = higher value.
Experiment [16] is described as follows: inhibition of endothelial tube formation, primary screen, imaging, VEGF stimulated, CD31 staining, tube area, NPC library (AID 1117340;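 active = compound that reduces growth-factor-driven endothelial tube area in a mixed cell culture, no cutoff stated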). The conditions noted are these: VEGF-stimulated ADSC/ECFC co-culture, at 10 µM, stronger effect = higher value.
Experiment [17] is described as follows: GLP1 release stimulators, primary, NCI-H716, NPC library (AID 1117341;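 active = compound raises GLP1 secretion from the human gut endocrine cells, with no numeric limit stated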). The following applies: NCI-H716 cells, at 10 µM, stronger effect = higher value.
Experiment [18] in a line: viability loss with induced miR-34 in A549 – imaging, A549 dox-inducible miR-34, nuclei and caspase counts, primary screen (AID 1347080;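 active = compounds whose cell count with miR-34 switched on is under 0.7 times the count with it off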). The conditions noted are these: A549 miR-34 inducible, Hoechst nuclei count, 48 h.
The nature of experiment [19]: galactose survival enhancers in mitochondrial complex I cybrids – cell-based, galactose medium, ATP luminescence, primary screen (AID 1645843;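 active = z-score of at least 1.8 in each of two replicates, scored against plate mean and spread of sample wells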;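 note: positive z means more ATP and so rescue of galactose-driven cybrid death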). The conditions noted are these: complex I mutant cybrid cells, 72 h, stronger effect = higher value.
The mark [20] stands for this setting: measured here: epithelial PC-3E GFP cell survival.
[21] abbreviates: measured here: mesenchymal TEM4-18 mCherry cell survival.
[22] abbreviates: MELAS cybrid survival, CellTiter-Glo 48 h, stronger effect = higher value.
Setting [23] is: Rieske KO mouse fibroblast survival, CellTiter-Glo 72 h.
The mark [24] stands for this setting: stronger effect = lower value, cell number ratio, induced over uninduced.
Where [25] appears, read: measured here: relative caspase fold change +Dox/-Dox.
The mark [26] stands for this setting: measured here: total cells with miR-34 induction, stronger effect = lower value.
Setting [27] is: measured here: total cells without miR-34 induction.

Several values for one entry are separate records, joined by “and”; a condition that tells them apart may be missing. Equal values may be shown once. Activity calls are given as the source filed them. Unless noted, the rule behind the calls is not given here.

NAD(+) hydrolase SARM1 (Homo sapiens), sequence (Q6SZW1 whole entry, looked up, the tested form may be a part): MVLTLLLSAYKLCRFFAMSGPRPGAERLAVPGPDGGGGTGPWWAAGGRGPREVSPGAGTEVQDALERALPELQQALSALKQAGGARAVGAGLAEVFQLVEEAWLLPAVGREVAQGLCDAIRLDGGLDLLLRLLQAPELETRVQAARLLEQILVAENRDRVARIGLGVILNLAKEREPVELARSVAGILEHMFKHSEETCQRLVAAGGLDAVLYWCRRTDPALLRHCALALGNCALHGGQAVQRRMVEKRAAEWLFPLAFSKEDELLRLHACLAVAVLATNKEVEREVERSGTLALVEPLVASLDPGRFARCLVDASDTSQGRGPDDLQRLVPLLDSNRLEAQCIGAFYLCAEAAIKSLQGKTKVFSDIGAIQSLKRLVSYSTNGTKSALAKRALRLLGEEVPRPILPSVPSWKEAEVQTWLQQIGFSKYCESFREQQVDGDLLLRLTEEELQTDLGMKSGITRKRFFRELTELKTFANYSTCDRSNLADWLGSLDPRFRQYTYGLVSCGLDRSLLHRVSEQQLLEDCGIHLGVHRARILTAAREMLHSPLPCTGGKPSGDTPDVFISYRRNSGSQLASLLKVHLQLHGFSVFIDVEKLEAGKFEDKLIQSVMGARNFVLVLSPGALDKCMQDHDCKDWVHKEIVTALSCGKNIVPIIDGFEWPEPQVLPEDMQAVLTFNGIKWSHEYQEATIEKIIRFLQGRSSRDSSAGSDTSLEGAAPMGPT
Mitogen-activated protein kinase 7 (Homo sapiens), sequence (Q13164 whole entry, looked up, the tested form may be a part): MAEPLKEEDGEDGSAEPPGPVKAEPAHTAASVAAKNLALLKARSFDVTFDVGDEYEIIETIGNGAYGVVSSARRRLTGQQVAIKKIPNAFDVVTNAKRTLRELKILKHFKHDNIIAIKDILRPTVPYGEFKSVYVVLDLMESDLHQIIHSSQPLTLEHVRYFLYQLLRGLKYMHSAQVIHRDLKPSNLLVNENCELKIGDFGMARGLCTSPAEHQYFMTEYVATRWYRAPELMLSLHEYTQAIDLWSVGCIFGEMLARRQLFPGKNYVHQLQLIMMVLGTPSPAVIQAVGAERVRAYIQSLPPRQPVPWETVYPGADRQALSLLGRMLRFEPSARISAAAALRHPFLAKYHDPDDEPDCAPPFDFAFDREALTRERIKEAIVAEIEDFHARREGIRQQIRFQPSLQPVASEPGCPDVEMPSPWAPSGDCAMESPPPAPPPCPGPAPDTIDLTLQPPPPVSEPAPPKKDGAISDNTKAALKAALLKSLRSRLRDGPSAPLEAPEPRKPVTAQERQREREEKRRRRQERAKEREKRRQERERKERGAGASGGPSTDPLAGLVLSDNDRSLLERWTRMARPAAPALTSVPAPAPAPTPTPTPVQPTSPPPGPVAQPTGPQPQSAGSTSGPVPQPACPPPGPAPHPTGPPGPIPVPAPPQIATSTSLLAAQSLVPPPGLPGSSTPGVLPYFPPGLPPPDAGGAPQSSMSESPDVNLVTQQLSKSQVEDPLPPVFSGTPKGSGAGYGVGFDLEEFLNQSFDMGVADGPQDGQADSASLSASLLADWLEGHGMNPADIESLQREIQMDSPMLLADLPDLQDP
6-phosphogluconate dehydrogenase, decarboxylating (Homo sapiens), sequence (P52209 whole entry, looked up): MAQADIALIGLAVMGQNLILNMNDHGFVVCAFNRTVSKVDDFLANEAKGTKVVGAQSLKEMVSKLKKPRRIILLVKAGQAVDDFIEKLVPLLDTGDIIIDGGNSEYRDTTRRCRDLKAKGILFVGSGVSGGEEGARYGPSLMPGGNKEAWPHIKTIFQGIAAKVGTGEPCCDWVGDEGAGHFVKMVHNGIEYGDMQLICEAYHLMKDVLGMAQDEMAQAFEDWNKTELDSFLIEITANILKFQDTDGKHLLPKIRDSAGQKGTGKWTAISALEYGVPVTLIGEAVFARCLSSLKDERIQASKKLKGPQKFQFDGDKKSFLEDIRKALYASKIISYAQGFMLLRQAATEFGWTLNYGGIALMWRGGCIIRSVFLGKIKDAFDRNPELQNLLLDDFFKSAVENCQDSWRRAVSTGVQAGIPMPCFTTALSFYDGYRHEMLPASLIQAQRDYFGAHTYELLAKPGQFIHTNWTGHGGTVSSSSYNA

In the case of `N=c1nc(N2CCCCC2)cc(N)n1O`, in experiment [1], the survival was 23.2 (inactive). Further, in experiment [2], the fluorescence ratio (interference) is 1 (inactive). In addition, the nuclear beta-catenin stimulation in experiment [3] (at 10 µM) was 0.1% (inactive); in experiment [3] (stimulation, at 2 µM), 8.6%. For the same compound, the viability decrease in experiment [4] is 3.1% (inactive). For the same compound, the inhibition of viability in experiment [5] was 10.8% (inactive). For the same compound, the results for the viability decrease (inhibition) in [6] and in experiment [7] were -3.9% (inactive) and 7.1% (inactive), respectively. In addition, the inhibition in [8] was 0.805% (inactive). The mean signal in experiment [9] was 252 (inactive). Moreover, the red/green cell ratio (normalised) in experiment [10] was 1.27 (inactive). Besides, the normalised cell number was 1.08 in [10] (setting [20]) and 1.37 in experiment [10] (setting [21]). Further, the outcome in experiment [11] was inactive. The z-score was -0.417 (inactive) and -0.443 (inactive) in experiment [12] (setting [22]); 0.0783 and -0.248 in experiment [12] (setting [23]). In addition, in experiment [13], the remaining NAD is 10 nM (inactive). Further, in experiment [14], the luciferase signal was 44 AU (inactive).
For `C[C@@H](O[C@H]1OCCN(Cc2n[nH]c(=O)[nH]2)[C@H]1c1ccc(F)cc1)c1cc(C(F)(F)F)cc(C(F)(F)F)c1`, the insulin secretion stimulation in [15] was 1.6% (inactive). In addition, the viability decrease in experiment [4] is 99% (active). In addition, the tube area decrease in experiment [16] was 108% (active). The GLP1 secretion stimulation in [17] is -2.9% (inactive). Further, in experiment [5], the inhibition of viability is 97.5% (active). Besides, the viability decrease (inhibition) was 102% (active) in experiment [6] and 100% (active) in [7]. Also, the fold change in [18] (setting [24]) was 0.959 (inactive); in experiment [18] (setting [25]), 1.18. The cell count in experiment [18] (setting [26]) is 9050; in experiment [18] (setting [27]), 9430. The z-score was 0.822 and 0.307 (inactive) in experiment [12] (setting [22]); 2.09 and 0.201 in experiment [12] (setting [23]); -0.16 (inactive) in experiment [19].
For `Clc1ccccc1CN1CCc2sccc2C1`, in experiment [1], the survival was 17.8 (inactive). Besides, the insulin secretion stimulation in experiment [15] was -2.1% (inactive). Also, the viability decrease in [4] is 13.8% (inactive). The tube area decrease in [16] was 5.4% (inactive). Further, the GLP1 secretion stimulation in experiment [17] was -2.6% (inactive). The inhibition of viability in [5] was 3.9% (inactive). Further, the values for the viability decrease (inhibition) in [6] and in experiment [7] were 70.5% (active) and 32.4% (inactive), respectively. In addition, the mean signal in experiment [9] was 271 (inactive). Also, the red/green cell ratio (normalised) in [10] was 0.9 (inactive). In addition, the normalised cell number was 1.03 in [10] (setting [20]) and 0.94 in [10] (setting [21]). Further, the z-score was 0.708 (inactive) and -0.623 (inactive) in [12] (setting [22]); 0.315 and 0.0692 in [12] (setting [23]); -1.11 (inactive) and 0.17 (inactive) in experiment [19]. In addition, the remaining NAD in experiment [13] was 10 nM (inactive). Moreover, the luciferase signal in experiment [14] was 52 AU (inactive).
Regarding `O=C(O)COCCN1CCN(C(c2ccccc2)c2ccc(Cl)cc2)CC1` (centres undefined), the survival in experiment [1] is 20 (inactive). For the same compound, the fluorescence ratio (interference) in experiment [2] is 1 (inactive). Further, the insulin secretion stimulation in experiment [15] is 4.3% (inactive). For the same compound, the viability decrease in [4] was -8.4% (inactive). The tube area decrease in experiment [16] was 2.5% (inactive). The GLP1 secretion stimulation in experiment [17] was 1.4% (inactive). For the same compound, in experiment [5], the inhibition of viability was 11.2% (inactive). For the same compound, the values for the viability decrease (inhibition) in [6] and in experiment [7] were -6.6% (inactive) and 8.8% (inactive), respectively. In addition, in experiment [9], the mean signal was 254 (inactive). In addition, the red/green cell ratio (normalised) in experiment [10] is 0.83 (inactive). The normalised cell number was found to be 1.06 in experiment [10] (setting [20]) and 0.88 in experiment [10] (setting [21]). Besides, the compound was classed as inactive in experiment [11]. The z-score in experiment [12] (setting [22]) was -0.429 (inactive) and 0.214 (inactive); in experiment [12] (setting [23]), 0.813 and 0.142. Further, the remaining NAD in experiment [13] is 10 nM (inactive). In addition, the luciferase signal in experiment [14] was 76 AU (inactive).
Turning to `O=C(NCC1CCCCN1)c1cc(OCC(F)(F)F)ccc1OCC(F)(F)F` (centres undefined), in [1], the survival was 2.25 (inactive). For the same compound, the insulin secretion stimulation in experiment [15] was 3.7% (inactive). In addition, the viability decrease in experiment [4] was -3.9% (inactive). In experiment [16], the tube area decrease is -3.2% (inactive). In experiment [17], the GLP1 secretion stimulation was 1.7% (inactive). Besides, the inhibition of viability in experiment [5] was 21.7% (inactive). For the same compound, the viability decrease (inhibition) in experiment [6] was 1.6% (inactive); in experiment [7], -7.6% (inactive). Further, the mean signal in experiment [9] was 257 (inactive). In addition, the z-score in experiment [12] (setting [22]) was -0.524 (inactive) and 0.18 (inactive); in [12] (setting [23]), 0.614 and 0.91; in experiment [19], -1.51 (inactive) and -0.39 (inactive) and 0.37 (inactive). Moreover, the luciferase signal in experiment [14] is 68 AU (inactive).
On to `CCCC(=O)OC1(C(=O)CO)CCC2C3CCC4=CC(=O)CCC4(C)C3C(O)CC21C` (centres undefined), for which the inhibition in experiment [8] was -0.0758% (inactive).
With `CC1(C)[C@H](C(=O)O)N2C(=O)C[C@H]2S1(=O)=O`, in experiment [15], the insulin secretion stimulation is -1.5% (inactive). The viability decrease in experiment [4] was 0.3% (inactive). Further, the tube area decrease in experiment [16] was -3.3% (inactive). The GLP1 secretion stimulation in [17] was -0.3% (inactive). Moreover, the inhibition of viability in experiment [5] was -13.6% (inactive). Also, the viability decrease (inhibition) in experiment [6] is 6.5% (inactive); in [7] it was 3.8% (inactive). Moreover, the fold change in [18] (setting [24]) was 0.988 (inactive) and 0.885 (inactive) and 0.887 (inactive); in [18] (setting [25]) it was 0.598 and 0.786 and 1.47. Also, the cell count was 7470 and 7970 and 9900 in experiment [18] (setting [26]); 7550 and 9000 and 11200 in [18] (setting [27]). For the same compound, in experiment [13], the remaining NAD was 10 nM (inactive). Further, the z-score in experiment [19] is 0.33 (inactive).
